Data published in publication PMC7862700, “An all-to-all approach to the identification of sequence-specific readers for epigenetic DNA modifications on cytosine”.

Each sequence was assayed against T1, FLI1 (Homo sapiens, UniProt Q01543 1-452) (assay: DAPPL (digital affinity profiling via proximity ligation, sequencing); 10 mM Tris-HCl pH 7.5, 50 mM NaCl, 1 mM DTT, 4% glycerol, room temperature, 30 min; GST-TFs on glutathione beads, 16-mer random dsDNA library, 0.1% formaldehyde crosslink after washing; high values mean tight binding). Settings: protein: recombinant; tags: N-terminal GST; dsDNA, one strand shown.
T1 sequence: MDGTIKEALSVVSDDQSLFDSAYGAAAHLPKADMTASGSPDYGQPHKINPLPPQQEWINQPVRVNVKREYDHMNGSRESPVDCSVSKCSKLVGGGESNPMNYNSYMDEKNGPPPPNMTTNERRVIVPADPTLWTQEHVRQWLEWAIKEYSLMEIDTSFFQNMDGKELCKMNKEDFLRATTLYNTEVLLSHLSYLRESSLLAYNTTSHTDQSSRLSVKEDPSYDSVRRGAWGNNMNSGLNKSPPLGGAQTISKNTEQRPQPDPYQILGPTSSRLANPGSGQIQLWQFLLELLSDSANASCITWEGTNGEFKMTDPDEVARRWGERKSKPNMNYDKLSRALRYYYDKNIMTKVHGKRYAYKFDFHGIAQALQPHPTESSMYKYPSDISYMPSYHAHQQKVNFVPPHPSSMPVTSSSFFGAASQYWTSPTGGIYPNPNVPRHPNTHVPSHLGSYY
Summary of the method: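 Binding signal is given per hexamer as its read frequency for a factor divided by its frequency in the tag-only sample. GST-fused human transcription factors were expressed in yeast, captured on glutathione beads, barcoded with DNA and pooled with that sample, then incubated with 200 nmole of a 16-mer random double-stranded DNA library in Tris/NaCl/DTT/glycerol buffer for 30 min at room temperature. The pools were then washed, crosslinked, proximity-ligated, amplified by PCR and sequenced on an Illumina NextSeq500.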

Row | Sequence | binding signal
1 | CATAAC | 1.09 fold enrichment (6-mer frequency, TF over GST control)
2 | TATCCC | 1.63 fold enrichment (6-mer frequency, TF over GST control)
3 | TGTTAC | 1.49 fold enrichment (6-mer frequency, TF over GST control)
4 | ACCCAC | 1.28 fold enrichment (6-mer frequency, TF over GST control)
5 | TATTGC | 1.39 fold enrichment (6-mer frequency, TF over GST control)
6 | ATTGAA | 1.07 fold enrichment (6-mer frequency, TF over GST control)
7 | CGATAC | 1.19 fold enrichment (6-mer frequency, TF over GST control)
8 | CGCTAC | 1.24 fold enrichment (6-mer frequency, TF over GST control)
9 | CTGGTC | 1.11 fold enrichment (6-mer frequency, TF over GST control)
10 | GGAAGC | 1.5 fold enrichment (6-mer frequency, TF over GST control)
11 | CTTACG | 1.16 fold enrichment (6-mer frequency, TF over GST control)
12 | CATCCG | 2.09 fold enrichment (6-mer frequency, TF over GST control)
13 | TTTCAA | 1.24 fold enrichment (6-mer frequency, TF over GST control)
14 | TACATC | 1.63 fold enrichment (6-mer frequency, TF over GST control)
15 | CACAAC | 1.24 fold enrichment (6-mer frequency, TF over GST control)
16 | ATCCCA | 1.07 fold enrichment (6-mer frequency, TF over GST control)
17 | TGTCTC | 1.31 fold enrichment (6-mer frequency, TF over GST control)
18 | TACCGC | 1.16 fold enrichment (6-mer frequency, TF over GST control)
19 | ATGGCT | 1.17 fold enrichment (6-mer frequency, TF over GST control)
20 | TCTGGG | 1.1 fold enrichment (6-mer frequency, TF over GST control)

Row | Sequence | binding signal
21 | CTACCC | 1.27 fold enrichment (6-mer frequency, TF over GST control)
22 | TTCAGT | 1.07 fold enrichment (6-mer frequency, TF over GST control)
23 | TGTACT | 1.28 fold enrichment (6-mer frequency, TF over GST control)
24 | CACTTG | 1.36 fold enrichment (6-mer frequency, TF over GST control)
25 | AAGCGG | 1.13 fold enrichment (6-mer frequency, TF over GST control)
26 | ATCATG | 1.21 fold enrichment (6-mer frequency, TF over GST control)
27 | ATAAAC | 1.22 fold enrichment (6-mer frequency, TF over GST control)
28 | TAATCC | 1.29 fold enrichment (6-mer frequency, TF over GST control)
29 | CCTTCA | 1.49 fold enrichment (6-mer frequency, TF over GST control)
30 | TCTCAA | 1.38 fold enrichment (6-mer frequency, TF over GST control)
31 | GGCTAG | 1.07 fold enrichment (6-mer frequency, TF over GST control)
32 | TAGGAA | 1.07 fold enrichment (6-mer frequency, TF over GST control)
33 | CACTGG | 1.15 fold enrichment (6-mer frequency, TF over GST control)
34 | TTATCA | 1.16 fold enrichment (6-mer frequency, TF over GST control)
35 | CATCAC | 1.1 fold enrichment (6-mer frequency, TF over GST control)
36 | GCCAAT | 1.1 fold enrichment (6-mer frequency, TF over GST control)
37 | ACACAA | 1.14 fold enrichment (6-mer frequency, TF over GST control)
38 | CACATA | 1.14 fold enrichment (6-mer frequency, TF over GST control)
39 | CTCATA | 1.39 fold enrichment (6-mer frequency, TF over GST control)
40 | TGATTT | 1.29 fold enrichment (6-mer frequency, TF over GST control)
